In PubChem BioAssay (NCATS):
Unmarked numbers belong to inactive results. Records with an inconclusive call do not appear. Where a call stands in place of a potency, no number is given. Activity calls are given as the source filed them. Unless noted, calls come from the whole dose curve; as a rule, active = well fitted curve in the direction sought with a large enough effect; inconclusive = small, poorly fitted or top-dose-only effect, or another doubt; inactive = no such curve, though single readings can be large; an effect the other way counts as inactive or inconclusive.

Legend:
[1] = Confirmation and Secondary Assay for Modulators of Hemoglobin Beta Chain Splicing at IVS2 654 locus (AID 910);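 note: HeLa cells stably carrying EGFP split by mutant beta-globin IVS2-654 intron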
Outline: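 HeLa cells stably expressing EGFP interrupted by β-globin IVS2-654 intron, seeded overnight in Opti-MEM/2% FCS, then treated 2 days at 37 °C. Restored splicing read as total peak GFP intensity per well by laser scanning cytometry (488 nm excitation, 500–520 nm emission); 500 nM antisense PNA as control.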

[2] = qHTS Assay for Identification of Small Molecule Agonists for Thrombopoietin (TPO) Signaling Pathway (AID 917)
Outline: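 Luminescence from a Glycoprotein IIb promoter–driven luciferase reporter served as read-out in murine Ba/F3 cells carrying the human TPO receptor. Cells, deprived of IL-3 overnight, received compounds with 26 pM TPO and were incubated 24 hrs at 37 C.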

[3] = Confirmation and Secondary Assay for Modulators of Hemoglobin Beta Chain Splicing at IVS2 705 locus (AID 930);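 note: HeLa cells stably expressing the EGFP-705 splicing reporter; GFP fluorescence per well restored by corrected splicing of the IVS2-705 intron in EGFP; series mostly up to about 46 µM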
Outline: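 HeLa cells stably carrying EGFP interrupted by mutant beta-globin intron 2 (IVS2-705) treated 2 days at 37C with compound; 500 nM antisense PNA as control. Correct splicing read as total peak GFP intensity per well by laser-scanning cytometry.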

[4] = biological target: Muscarinic acetylcholine receptor M1 (Rattus norvegicus) (UniProt P08482); assay: qHTS Assay for Antagonists of Acetylcholine Muscarinic M1 Receptor: Kinetic Measurement of Intracellular Calcium Response (AID 943); note: series mostly up to about 35 µM; nearly all actives have a fitted effect of over 75% in size
Muscarinic acetylcholine receptor M1 (Rattus norvegicus), sequence (P08482 whole entry, looked up): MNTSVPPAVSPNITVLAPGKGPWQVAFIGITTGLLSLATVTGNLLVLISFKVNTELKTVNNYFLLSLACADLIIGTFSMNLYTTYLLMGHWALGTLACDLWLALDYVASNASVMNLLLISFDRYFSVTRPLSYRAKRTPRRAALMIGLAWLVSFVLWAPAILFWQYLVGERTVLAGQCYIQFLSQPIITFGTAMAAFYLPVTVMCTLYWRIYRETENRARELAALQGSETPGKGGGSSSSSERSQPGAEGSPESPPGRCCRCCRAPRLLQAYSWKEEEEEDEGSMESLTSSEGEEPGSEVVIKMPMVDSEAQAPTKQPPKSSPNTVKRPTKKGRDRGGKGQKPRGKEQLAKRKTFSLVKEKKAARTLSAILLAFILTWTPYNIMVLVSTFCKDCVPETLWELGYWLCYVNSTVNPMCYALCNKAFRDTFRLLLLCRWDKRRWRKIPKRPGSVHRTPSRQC
Outline: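 CHO cells expressing rat M1 receptor, Fluo-4 loaded, preincubated 10 min with compound, then stimulated with EC80 carbachol (100 nM final). Kinetic calcium fluorescence over 4 min; response taken as peak over basal signal.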

[5] = biological target: Muscarinic acetylcholine receptor M1 (Rattus norvegicus) (UniProt P08482); assay: qHTS Assay for Antagonists of Acetylcholine Muscarinic M1 Receptor: Measurement of IP-One Response (AID 944); note: nearly all actives have a fitted effect of over 75% in size; note: potency is the fitted concentration of half-maximal effect
Outline: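 CHO cells stably expressing rat M1, pretreated 10 min with compound, then stimulated 30 min with carbachol at EC80 (200 nM) in LiCl-containing buffer pH 7.4; IP1 accumulation read by HTRF competition (665/620 nm).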

[6] = qHTS Assay for Identification of Small Molecule Agonists for Hypoxia Response Element Signaling Pathway (AID 914; active = well fitted activation curve with a large enough effect in the signal ratio, with a control signal flat, not every such curve was filed as active; the % refers to the signal ratio); details: ME-180 (cervical carcinoma) HRE-bla reporter, beta-lactamase ratio, CoCl2, 17 h; stronger effect = higher value
Outline: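 HRE-bla ME-180 cells with beta-lactamase reporter under hypoxia response element, compounds with EC50 CoCl2 for 17 hours at 37 C. CCF4 substrate, 460nm/530nm emission ratio gave %Activity; AC50 from titration series.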

[7] = Cell Viability - LYMP2-001 (AID 921); note: series mostly up to about 92 µM; nearly all actives have a fitted effect of over 70% in size
Outline: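 Steps: seed 2500 lymphoblastoid cells/well; 5 hr, 37 C; add compound; 24 hr, 37 C; CellTiter-Glo reagent, 30 min room temperature; read luminescence. Concentration-response modeled by Hill equation for AC50.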

[8] = MultiTox-Fluor Cytotoxicity Assay - LYMP1-001 - Dead Cells (AID 946);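 note: cells exposed to compound for 16 h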
Outline: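 AC50 from Hill fit of concentration-response; data normalized to DMSO (basal) and 15 uM tetraoctylammonium bromide (100%). LYMP1-001 lymphoblastoid cells, 2500/well, 16 hr compound at 37 C; dead-cell protease fluorescence, Ex/Em 485/520.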

[9] = MultiTox-Fluor Cytotoxicity Assay - LYMP1-001 - Live Cells (AID 947)
[10] = qHTS Assay for Identification of Small Molecule Antagonists for Thrombopoietin (TPO) Signaling Pathway (AID 918); details: TPO-dependent cell signaling reporter, antagonist mode; note: potency is the fitted concentration of half-maximal effect; nearly all actives have a fitted effect of over 60% in size
Outline: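 Murine Ba/F3 cells expressing human TPO receptor and a Glycoprotein IIb promoter-luciferase reporter, IL-3-starved overnight, treated with compound plus TPO at EC50 (26 pM final). After 24 h at 37 C, luminescence read to detect inhibitors.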

With COc1ccccc1N1CCNCC1 the outcome [1] was “inactive”, the outcome [2] was “inactive” and the outcome [3] was “inactive”. For the same compound, the Potency [4] was “inactive” and the Potency [5] was “inactive”.
In the case of NCC(CC(=O)O)c1ccc(Cl)cc1 (stereo unspecified), the outcome [1] is reported as “inactive”, the outcome [2] is reported as “inactive” and the outcome [3] is reported as “inactive”.
In the case of CCCC(C)(COC(N)=O)COC(=O)NC(C)C (stereo unspecified), the outcome [1] is reported as “inactive”, the activation [6] is reported as -37.8% and the outcome [2] is reported as “inactive”. The Potency [7] was “inactive”, the outcome [3] was “inactive” and the Potency [5] was “inactive”. The Potency [8] was “inactive”.
In the case of NCC(O)c1ccc(O)cc1 (stereo unspecified), the outcome [1] is reported as “inactive”, the Potency [7] is reported as “inactive” and the outcome [3] is reported as “inactive”. The Potency [8] was “inactive” and the outcome [9] was “inactive”.
In the case of CC(C)=CCOc1c2occc2cc2ccc(=O)oc12, the outcome [1] is reported as “inactive” and the outcome [3] is reported as “inactive”.
For O=[N+]([O-])c1cc([As](=O)(O)O)ccc1O, the outcome [1] was “inactive” and the outcome [3] was “inactive”.
With O=c1[nH]c2ccccc2n1CCCN1CCC(n2c(=O)[nH]c3cc(Cl)ccc32)CC1 the outcome [1] was “inactive”, the outcome [2] was “inactive” and the outcome [3] was “inactive”. For the same compound, the Potency [5] was 14.1 µM (active).
In the case of COc1ccc(C(CN(C)C)C2(O)CCCCC2)cc1 (stereo unspecified), the outcome [1] is reported as “inactive” and the outcome [3] is reported as “inactive”.
With CC(=O)Nc1cc([As](=O)(O)O)ccc1O the outcome [1] was “inactive” and the outcome [3] was “inactive”.
Work on c1ccc(C2CC2)c(OCC2=NCCN2)c1 yielded an activation [6] of 8.99%.
O=P1(NCCCl)OCCCN1CCCl (stereo unspecified) gave an activation [6] of -2.35%.
In the case of CN1C[C@H](CNC(=O)OCc2ccccc2)C[C@@H]2c3cccc4c3c(cn4C)C[C@H]21, the Potency [10] is reported as 10 µM (active).
For Fc1ccc(C(OCCN2CCN(CCCc3ccccc3)CC2)c2ccc(F)cc2)cc1, the Potency [10] was 10 µM (active).
